# MPTP inh – blocks calcium-induced mitochondrial swelling; 1.4% of 360,000 active; inhibition, % at 10 µM; isolated mouse mitochondria, Ca2+ swelling absorbance, 30 min;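 active = inhibition of 50% or more, scaled per plate between neutral and stimulator controls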;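 note: 0% = DMSO wells given calcium and 100% = 1 mM EGTA wells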
# rCAG binder – molecules binding r(CAG) RNA repeats. 1.3% of 370,000 active. r(CAG) RNA repeat, TO-PRO-1 dye displacement fluorescence. inhibition, % at 3 µM;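 active = inhibition above the plate cutoff, the mean of all test compounds on that plate plus 3 SD, cut at about 35% in these data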;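 note: 0% = DMSO alone and 100% = 100 µM mitoxantrone as full dye displacement; higher means more dye released from RNA so lower well fluorescence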
# NR3A LBD binder – modulates the human NR3A ligand-binding domain; AID 1259313; NR3A LBD differential scanning fluorimetry, Tm shift; 0% = protein alone, 100% = glycine-bound protein; Tm shift relative to glycine control, % at 25 µM; 2.5% of 340,000 active;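 active = melting temperature shift of at least 10% of the positive control shift, at one fixed dose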
# Myeloid diff MLP – promotes myeloid progenitor differentiation; ER-HoxA9 myeloid progenitors, lysozyme-GFP differentiation, flow cytometry; calls only at 10 µM; 1% of 360,000 active;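 active = normalized GFP-positive differentiation at or above the plate's own cutoff, the solvent-only control mean plus 3 SD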;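 note: cells exposed to compound for four days before flow analysis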
# FAS-TE inh – blocks the thioesterase domain of human fatty acid synthase | P49327 | recombinant FAS-TE, OMFH fluorogenic substrate, fluorescence endpoint | inhibition, % at 15 µM | 0.67% of 360,000 active;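 active = compounds whose normalised, plate-corrected inhibition of enzyme fluorescence in the single-dose primary screen is 50% or more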;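 note: 0% = DMSO with enzyme and 100% = substrate without enzyme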
# Myeloid diff CP1 – myeloid differentiation induction. calls only. shares compounds with Myeloid diff MLP. 2% of 2,300 active. ER-HoxA9 myeloid progenitors, GFP/Mac1 double-positive flow. AID 651706;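 active = share of green or green-and-red cells above 9 and 9% in run 1 or 4 and 3% in run 2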
# GFP autofluor – counter-screen for myeloid differentiation promoters: compound fluorescence. shares compounds with Myeloid diff MLP. ER-HoxA9 myeloid progenitors, no estrogen, GFP autofluorescence flow cytometry; vehicle wells 0%, positive control 100%. fluorescence response, % (no concentration beside the values). 7.4% of 2,300 active. AID 651707;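 active = over 5% cells positive for green fluorescent reporter, or over 2% positive for both it and APC stain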;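 note: range taken on the double positive population between DMSO and positive control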
# * marks the source's active call; other numbers are inactive results; i = inactive; nt = no result shown; + = active, no number. Shown are actives, neighbours in structure and some others; about 5.7% of the full set was active somewhere.
SMILES,MPTP inh,rCAG binder,NR3A LBD binder,Myeloid diff MLP,FAS-TE inh,Myeloid diff CP1,GFP autofluor
CCN(Cc1ccccc1)C(=O)C1CCN(C/C(C)=C/c2ccccc2)CC1,6,-2,-3,i,-5,i,0
CCCCOCC1CN(CCCC)S(=O)(=O)c2c(cccc2N2CCCCC2)O1 (configuration not stated),nt,2,nt,nt,nt,nt,nt
CCCCC(NC(=O)COc1cc2c(c3oc(=O)cc(C)c13)CCC(C)(C)O2)C(=O)O (configuration not stated),-1,20,-3,i,-3,nt,nt
O=C(NCc1ccccc1)C12CN(Cc3ccccc3)CC1C(c1cccc([N+](=O)[O-])c1)=NO2 (configuration not stated),2,3,-1,i,42,i,0
O=C(CCCOc1ccc(Br)cc1)Nc1ccc(S(=O)(=O)N2CCOCC2)cc1,1,5,nt,i,21,nt,nt
CCCC(=O)NC(=S)Nc1ccc(N2CCOCC2)c(Cl)c1,0,-6,0,i,1,i,0
CC(=O)N1CCN(C(=O)CCc2nc3ccccc3c(=O)[nH]2)CC1,-8,1,-1,+,-6,i,0
Cc1c(C(=O)Nc2ccc(Cl)cc2)c2ccccn2c1C(=O)c1ccccc1,12,1,-3,i,22,nt,nt
COc1cc(NC(=O)c2cc(S(=O)(=O)N3CCCCC3)ccc2N2CCOCC2)cc(OC)c1,0,2,-1,+,14,i,2
C[C@H]1Cn2nncc2Cn2c3ccccc3c(=O)n21,nt,3,nt,nt,nt,nt,nt
COC(=O)c1ccc(NC(=O)c2cc(-c3ccccn3)nc3ccccc23)cc1,0,2,-6,+,2,i,0
Cc1cccc(NC(=S)N(C)C2CCCCC2)c1,1,-1,-1,i,0,i,0
COc1ccc(S(=O)(=O)n2ccc(C(C)Oc3ccc(-c4ccccc4)c(F)c3)n2)cc1 (configuration not stated),1,4,3,i,28,nt,nt
CNC[C@H](CC1CCCCC1)NC[C@H](CO)NCCc1cccc(C(F)(F)F)c1,5,-3,2,+,-6,i,5
Cc1sc(NC(=O)CSc2n[nH]c(N)n2)c(C#N)c1C,0,50*,-5,+,-2,i,16*
COc1ccc(-c2cn[nH]c2-c2ccc(OCc3ccccc3)cc2O)cc1OC,3,3,0,i,-9,nt,nt
O=C(O)C1CCCN1C(=O)c1cccc(Cl)c1 (configuration not stated),nt,2,nt,nt,nt,nt,nt
COc1ccc(Cc2nnc(NC(=O)C3CCCO3)s2)cc1OC (configuration not stated),0,0,1,+,-13,i,0
CCCS(=O)(=O)Nc1c(C(=O)O)[nH]c2ccc(OC)cc12,0,9,1,i,-1,nt,nt
CCOc1ccc(-n2c(SCC(=O)NN=Cc3ccc(C(=O)O)cc3)nnc2-c2cccnc2)cc1,nt,15,nt,nt,nt,nt,nt
Cc1cccc(-c2nnc(-c3cccc(NC(=O)Cc4cccs4)c3)o2)c1,19,8,-9,i,30,i,0
Brc1ccc(-c2cn3nc4c(nc3n2)CCCC4)cc1,0,-7,0,i,-8,nt,nt
c1cncc(CNc2ncnc3sccc23)c1,1,2,1,i,-1,nt,nt
CCSc1nc(=S)n(Cc2ccccc2)c(C)c1C(C)=O,0,3,-3,i,9,nt,nt
N#Cc1c(N2CCN(C(=O)c3ccco3)CC2)nc(-c2ccccc2)c2c1CCCC2,-1,1,-1,i,16,i,0
SMILES,MPTP inh,rCAG binder,NR3A LBD binder,Myeloid diff MLP,FAS-TE inh,Myeloid diff CP1,GFP autofluor
Cc1nn(Cc2ccccc2)c(Cl)c1C(=O)OCc1nnc(-c2ccc(Cl)cc2)o1,-2,3,0,+,15,i,0
O=C(c1cc(COc2ccc3ncccc3c2)on1)N1CCC(O)CC1,1,-1,0,i,-4,nt,nt
COc1ccc(OC)c(N(CC(=O)O)S(=O)(=O)c2ccc(OC)c(OC)c2)c1,0,0,2,+,-6,i,1
FC(F)(F)c1ccc(-n2ccnc2)nc1,0,-1,-1,+,-9,i,0
CCc1nn(CC(=O)NCCCN(Cc2ccccc2)C(C)C)c(=O)c2cc3sccc3n12,1,-10,7,+,-8,i,0
O=C1CC(NC(=O)C(F)(F)F)=NN1c1ccccc1,-1,6,-1,i,-4,nt,nt
Cc1ccc(-c2nc(C3CCCN(S(=O)(=O)c4ccccc4)C3)no2)cc1 (configuration not stated),nt,1,nt,nt,nt,nt,nt
COc1ccc(-c2nc3ccccc3nc2-c2ccccc2)cc1OC,1,-5,-1,nt,12,nt,nt
O=C(NCCc1ccccc1)C(=O)NCC1OCCCN1S(=O)(=O)c1cc(F)ccc1F (configuration not stated),-1,-1,8,i,0,nt,nt
CC(Oc1ccc(-c2ccccc2)c(F)c1)c1ccn(S(=O)(=O)c2ccc(F)cc2)n1 (configuration not stated),4,4,-2,i,0,i,1
CCCNC(=O)COC(=O)c1ccccc1OCc1ccc(Cl)cc1,0,-4,1,+,17,i,0
CC1CCCCC12NC(=O)N(CC(=O)OCC(=O)N(C)C1CCCCC1)C2=O (configuration not stated),0,-1,0,i,-5,nt,nt
Cc1nc(SCC(=O)Nc2ccccc2C(F)(F)F)c2c(=O)n(C)c(=O)n(C)c2n1,3,-2,-2,+,-4,i,0
CCNc1nc(SCC(N)=O)nc2sc3c(c12)CCN(C)C3,0,3,-2,i,-13,i,0
Oc1ccc(-c2cnc3c(Nc4cccc(OC(F)(F)C(F)F)c4)nccn23)cc1,4,9,nt,+,7,i,0
O=C(CSc1nnnn1-c1ccc(F)cc1)Nc1ccc(N2CCOCC2)c(Cl)c1,1,0,-10,+,-25,i,0
COC(=O)c1ccc(N=Cc2c(C(F)(F)F)[nH]n(C)c2=O)cc1,-1,0,-1,i,-6,nt,nt
CCCCCC(=O)Nc1sc(C)c(C)c1C#N,-2,-2,-2,i,3,i,0

# High-throughput results from PubChem.
